Data: PubChem BioAssay (NCI)
The panel holds about 79,000 compounds, 15% with a hit somewhere; the sample as a whole holds those more often. A number with no mark means an inactive call. Calls of active or inactive are those of the source. Cut-off read from the data, not from the text of the source: active = growth inhibition above about 70%; inactive = the rest.

Key:
[1] = NCI Yeast Anticancer Drug Screen. Data for the rad50 strain (AID 155);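 note: 0% = growth of vehicle-only cultures of the same strain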; conditions: S. cerevisiae rad50 strain growth inhibition; at 50.0 µM; stronger effect = higher value
Procedure, shortened: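 Readout: growth inhibition relative to vehicle-treated cultures. Compound exposure was carried out in a genetically defined yeast strain deficient in DNA damage repair.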

[2] = NCI Yeast Anticancer Drug Screen. Data for the mec2-1 strain (AID 157); conditions: S. cerevisiae mec2-1 strain, at 50.0 µM, stronger effect = higher value
Procedure, shortened: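 mec2-1 yeast strain, carrying an alteration in DNA damage repair or cell cycle control, was exposed to compounds; growth inhibition was measured relative to vehicle-treated controls.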

[3] = NCI Yeast Anticancer Drug Screen. Data for the sgs1 mgt1 strain (AID 161);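 note: 0% = growth of cultures given vehicle only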; conditions: S. cerevisiae sgs1 mgt1 strain, at 50.0 µM, stronger effect = higher value
Procedure, shortened: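 Yeast cells carrying a defined DNA-repair defect were exposed to test compounds. Growth inhibition was measured relative to vehicle-treated controls.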

[4] = NCI Yeast Anticancer Drug Screen. Data for the cln2 rad14 strain (AID 165);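 note: 0% = growth equal to vehicle treated cultures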; conditions: S. cerevisiae cln2 rad14 strain, at 50.0 µM, stronger effect = higher value
Procedure, shortened: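 Yeast carrying cln2 and rad14 alterations (cell cycle control and DNA damage repair) were exposed to compounds. Growth inhibition was measured against vehicle-treated controls.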

[5] = NCI Yeast Anticancer Drug Screen. Data for the bub3 strain (AID 167); conditions: S. cerevisiae bub3 mutant strain, at 50.0 µM, stronger effect = higher value
Procedure, shortened: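 Readout: yeast growth inhibition, expressed relative to vehicle-only wells. The test organism is a mutant strain from a panel with lesions in DNA repair or checkpoint genes.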

[6] = NCI Yeast Anticancer Drug Screen. Data for the mlh1 rad18 strain (AID 175); conditions: S. cerevisiae mlh1 rad18 strain growth inhibition; at 50.0 µM; stronger effect = higher value
Procedure, shortened: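 Growth inhibition of the yeast strain was measured after compound exposure and expressed relative to vehicle-treated controls. The strain carries defined defects in DNA damage repair.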

| Compound | growth inhibition [1] | growth inhibition [2] | growth inhibition [3] | growth inhibition [4] | growth inhibition [5] | growth inhibition [6] |
| --- | --- | --- | --- | --- | --- | --- |
| CC1=CC=CNC1(N)Br (stereo not given) | 3.7% | 4% | 15.8% | 19.4% | 7.55% | -4.9% |
| CCCSc1ccc([N+](=O)[O-])cc1[N+](=O)[O-] | 31.8% | -5.6% | 25.2% | 1% | -5.35% | 32.8% |
| Brc1nccs1 | -21.9% | -21.4% | -13.2% | -11.1% | -9.05% | -27.1% |
| CC[N+](C)(CC)Cc1ccc([NH-])c([NH-])c1.[Cl][Pt+2][Cl] | 35.1% | 27.4% | 36% | 37.2% | -13.7% | 28.4% |
| O=C(O)CCC(=O)NC(c1ccccc1)(c1ccccc1)c1ccccc1 | -17.4% | -9.45% | -0.15% | -37.1% | 3.2% | 3.1% |
| CC(CN1c2ccccc2Sc2ccccc21)N(C)CCO (stereo not given) | 3% | -24.7% | -4.05% | -1.6% | -4.3% | -0.9% |
| Cc1ccc(C(=O)C[n+]2ccccc2)c(O)c1 | -5.45% | -9.9% | 8.85% | -38% | 4.65% | 14.1% |
| CCOc1ccc(NC=O)cc1 | 0.75% | 8.45% | 5.2% | -3.55% | 18.5% | -11.3% |
| C1CC2(CC3(C1)SCCS3)SCCS2 | -0.3% | 7.2% | -0.85% | -12.3% | 1.55% | 0.05% |
| FC(F)(F)C1(C(F)(F)F)OI2(Br)(OC(C(F)(F)F)(C(F)(F)F)c3ccccc32)c2ccccc21 | -6.05% | -0.25% | -11.2% | 21.2% | -5.3% | 27.1% |
| COc1ccccc1NC(=O)CC(=O)N1N=C(N2c3ccccc3Sc3ccccc32)CC1c1ccccc1 (stereo not given) | 2.55% | 3.2% | -2.15% | 22.7% | 12.4% | -66.5% |
| O=S1(=O)CC(N2CCCCC2)C1 | -3.95% | 2.05% | 17.3% | -40.9% | -3% | -13.3% |
| COc1cccc(/C=N/[N-]C(N)=O)c1[O-].[OH3+].[Pd+2] | 7.65% | 8.2% | 15.9% | 7.4% | 18.9% | 21.6% |
| CC(=O)/C(=C/N1CCNC1=S)C(=O)Nc1ccc(Cl)cc1 | -34.5% | -24% | -39.6% | 0.2% | -39.2% | -26.3% |
| CCCCCCCCCCc1ccc(CCCCCCCCCC)cc1 | 7% | 7.2% | 4.6% | -4.55% | 2.05% | -7.9% |
| CC(C)(C)OC(=O)NC(CCCCNC(=O)OCc1ccccc1)C(=O)NCCNc1ccc(NCCNC(=O)C(CCCCNC(=O)OCc2ccccc2)NC(=O)OC(C)(C)C)c2c1C(=O)c1ccccc1C2=O (stereo not given) | -3.7% | 0.1% | -27.4% | -1.4% | -31.6% | -52.8% |
| N#CC(C(=O)C(=O)Nc1cccc(Cl)c1)c1ccccc1 (stereo not given) | -4.55% | -6.9% | -19% | -89.1% | -11.8% | -4.2% |
| CC(=O)OCC12CCC(O1)C1C(=O)OC(=O)C12 (stereo not given) | -3.85% | -2.25% | -9.2% | -3.4% | -11.1% | 1.05% |
| CCOC1=C([N+](=O)[O-])C(c2ccccc2)NC1=O (stereo not given) | 10.8% | -0.6% | -3% | 15.1% | -35.3% | 11.7% |
| CC(=O)NCCNC(=O)c1ccc(C)c(OCc2ccccc2)c1[N+](=O)[O-] | 7% | 11.7% | -1% | -26.2% | -1.6% | 4.45% |

| Compound | growth inhibition [1] | growth inhibition [2] | growth inhibition [3] | growth inhibition [4] | growth inhibition [5] | growth inhibition [6] |
| --- | --- | --- | --- | --- | --- | --- |
| CC1OC(OC2CCC3(C)C(CCC4C3CC(O)C3(C)C(C5=CC(=O)OC5)CCC43O)C2)CC(O)C1OC1CC(O)C(OC2CC(O)C(OC3OC(CO)C(O)C(O)C3O)C(C)O2)C(C)O1 (stereo not given) | 16.4% | -7.7% | -0.4% | 4.35% | 10.6% | 20.1% |
| CCOP(=O)(OCC)C(F)(F)Cc1cnc(C)c2c1COC(C)(C)O2 | -14.8% | -34.8% | -32.5% | -16.7% | 17.9% | -27.3% |
| CCCCOC(=O)/C(CC(=O)C=C(C)C)=N\NS(=O)(=O)c1ccc(C)cc1 | 1.75% | -14.1% | -10.5% | 5.3% | -8.5% | -5.75% |
| O=P(NC1CCCCC1)(NC1CCCCC1)NC1CCCCC1 | 19.1% | -1.75% | -0.75% | 12.1% | 12.8% | 14.2% |
| CC(=O)Nc1cccc(N=NN(C)C)c1 | 14.2% | 14.1% | 39% | 20.5% | 34.4% | 29.6% |
| N#CCCc1c(O)ccc2ccccc12 | 38.6% | 0.6% | 10.1% | -59.9% | 10.5% | 11.6% |
| COc1ccc(C(=O)N/N=C/c2ccccc2Cl)cc1 | 1% | 0.45% | 19.1% | -10.6% | 19.4% | 18.4% |
| O=C1c2ccccc2S(=O)(=O)c2cc(-c3nn[nH]n3)ccc21 | -2.6% | -29.8% | -22.8% | 0.6% | -13.7% | -48% |
| Clc1ccc(N[P+](c2ccccc2)(c2ccccc2)c2ccccc2)cc1.[Cl][Fe]([Cl])([Cl])[Cl] | 39.3% | 12% | 45.4% | 5% | 5.8% | 17.8% |
| CCCCSCCOC(=O)C1C2CCC(O2)C1C(=O)O (stereo not given) | 19.5% | -3.85% | 0.1% | 13.4% | -1.25% | 13.8% |
| Nc1c(-c2ccccc2[N+](=O)[O-])nc2ccccn12 | -16.1% | -43.5% | -49.3% | -2.15% | -19.2% | -21.1% |
| O[C@H]1[C@H]2[C@H](O)C[C@H](CCOCc3ccccc3)CN2C[C@H]1O | -8.15% | 7.8% | -3.45% | 20% | 16% | -22.9% |
| CON(C)CCOC(=O)c1ccc([N+](=O)[O-])cc1 | -5.25% | 4.15% | -2.6% | -21.4% | 3.95% | 27.2% |
| CSCC(=O)c1ccccc1 | 17.4% | 6.55% | 9.25% | -6.3% | 2.15% | 5.3% |
| COC[C@H]1C(=O)NCC(=O)N2N=CCC[C@H]2C(=O)N(O)[C@H](C)C(=O)O[C@@H](C(C)C)[C@H](NC(=O)[C@@](C)(O)[C@]2(O)CC[C@@H](CC(C)C)[C@H](C)O2)C(=O)N2NCCC[C@@H]2C(=O)N1O | 91.8% (active) | 93.6% (active) | 93.7% (active) | 91.2% (active) | 93.2% (active) | 92.1% (active) |
| CCOC(=O)Nc1cccc(Cl)c1 | 10.9% | -2.45% | 18.9% | 9.65% | -7.35% | 22.1% |
| CCOC(=O)CN | -0.25% | 7.7% | 2.15% | -0.4% | -2% | 14.1% |
| COC(=O)C(=O)c1c(-c2ccc(O)c(OC)c2)[nH]c2[nH]n(-c3ccccc3)c(=O)c2c1=O | 24.6% | -17.2% | -1.75% | -30.1% | 14.8% | 14.5% |
| Clc1ccc(C(=C(c2ccc(Cl)cc2)c2ccc(Cl)cc2)c2ccc(Cl)cc2)cc1 | -3.85% | 5.4% | 3.5% | -3.35% | 10.4% | -1.45% |
| O=C1CN(/C=C(\c2ccccc2)S(=O)Cc2ccccc2)C(=S)N1 (stereo not given) | -19.9% | -29.5% | -28.4% | -7.7% | 0% | -24.2% |
